According to ChEMBL document CHEMBL1157539, “Thousands of chemical starting points for antimalarial lead identification” (Nature, 2010):

Columns and labels:
Type in all cases: functional
Plasmodium falciparum [1] = assay: GSK_TCMDC: Inhibition of Plasmodium falciparum 3D7 in whole red blood cells, using parasite LDH activity as an index of growth. Test compounds present at 2uM
Plasmodium falciparum [2] = assay: GSK_TCMDC: Inhibition of Plasmodium falciparum Dd2 in whole red blood cells, using parasite LDH activity as an index of growth. Test compounds present at 2uM
HepG2 = assay: GSK_TCMDC: Percent inhibition of human HepG2 cell line. Test compounds present at 10uM.

SMILES	Inhibition (Plasmodium falciparum [1])	Inhibition (Plasmodium falciparum [2])	Inhibition (HepG2)
Nc1ncc(-c2cn[nH]c2)cc1-c1nc2cc(Cl)cnc2[nH]1	100%	70%	40%
O=c1cc(NCCCNCc2cc(Cl)c(Cl)cc2Cl)[nH]c2ccccc12	93%	20%	7%
CCC(C)NC(=O)CN1CN(c2ccccc2)C2(CCN(C(=O)c3ccc4ccccc4c3)CC2)C1=O (configuration not stated)	95%	78%	0%
CCN(CC)CCNc1ccnc2c3ccccc3n(C)c12	100%	99%	14%
CCc1c(C(=O)NC2CCC(N3CCC(c4ccccc4C)CC3)CC2)[nH]c2ccc(OC)cc12 (configuration not stated)	100%	100%	78%
CC(C)(C(=O)Nc1ccc(C2CCC(NCC3CC3)CC2)c(Cl)c1)c1ccc(C(F)(F)F)cc1 (configuration not stated)	97%	18%	64%
CC(C)(C)c1ccc(CNC(=O)c2cc(CNC3CCC(N)CC3)ccc2O)cc1 (configuration not stated)	94%	1%	1%
Cc1[nH]c(C)c(-c2ccc(-c3ccc(OC(F)(F)F)cc3)cc2)c(=O)c1Br	96%	97%	33%
COc1ccc(N2CCN(CCCCNC(=O)c3ccc(NC(=O)c4ccc(C(F)(F)F)cc4)cc3)CC2)c(OC)c1	100%	8%	4%
O=C(Nc1ccc(Cl)c(Cl)c1)Nc1ccccc1N1CCNCC1.O=C(O)C(F)(F)F	100%	22%	17%
Cc1cc(C)c2ncc(C(=O)O)c(O)c2c1	93%	60%	0%
CC(Cc1ccc(NC(=O)c2ccc(CC(C)NCc3ccc(Cl)cc3)cc2)cc1)NCCc1cccc(Cl)c1 (configuration not stated)	100%	75%	95%
Cc1cc(N[C@@H](CC(C)C)C(=O)NCc2cccc(F)c2)nc(NCCc2ccccc2)n1.O=C(O)C(F)(F)F	88%	33%	6%
CS(=O)(=O)c1ccc2c(c1)CCN(CCC1CCC(NC(=O)C(=Cc3cccc(C#N)c3)c3ccc(-c4ccccc4)cc3)CC1)CC2 (configuration not stated)	99%	13%	24%
Cc1ccccc1C1CCN(C2CCC(NC(=O)C3=Cc4cc(Cl)ccc4OC3)CC2)CC1 (configuration not stated)	100%	99%	51%
COc1cc(NCC(CN)Cc2ccc3c(c2)OCO3)nc2ccccc12.Cl (configuration not stated)	94%	6%	41%
Br.Cc1ccnc(Nc2nc(-c3ccccn3)cs2)c1	100%	87%	45%
CC(C)N1CCN(CCCNc2c3ccccc3nc3ccccc23)CC1.Cl	100%	1%	29%
O=C(CCCCCNC(=O)c1ccc(O)c(-c2ccc(Cl)c(Cl)c2)c1)NCc1cccc2ccccc12	99%	15%	2%
OC(CNCc1cccc(Oc2ccc(Cl)cc2)c1)c1cccc(C(F)(F)F)c1 (configuration not stated)	94%	78%	0%
Cc1ccc(F)cc1S(=O)(=O)Nc1cccc(CCN2CCC(N3CCCCC3)CC2)c1	96%	9%	15%
CS(=O)(=O)CCNCc1cccc(-c2ccc3c(Nc4cc(O)c(Cl)cc4F)ccnc3c2)c1	100%	100%	9%
Cl.O=c1cc(NCCCNCc2csc(Br)c2Sc2ccc(Cl)cc2)[nH]c2ccccc12	95%	83%	5%
O=C(Nc1ccc(OC(F)(F)F)cc1)NC1CCN(c2ccnc3ccccc23)CC1.O=C(O)C(F)(F)F	100%	40%	40%
CCCCNc1ccc(C(=O)NC2CCN(C[C@H](O)c3ccnc4ccc(OC)cc34)CC2)cc1	90%	64%	12%
O=C(Nc1ccccc1)N(Cc1ccccc1-c1cccc(CNCc2ccc3c(c2)OCO3)c1)C1CCN(Cc2ccccc2)CC1.O=C(O)C(F)(F)F	100%	64%	35%
Cc1nc(-c2cccc(Nc3nccc(NCC(O)c4ccccc4C)n3)c2)cs1 (configuration not stated)	92%	14%	38%
Fc1ccc2[nH]c(-c3cccc(-c4cccc(CN5CCN(c6ccncc6)CC5)c4)c3)nc2c1.O=C(O)C(F)(F)F	100%	99%	71%
O=C(O)C(F)(F)F.Oc1ccc(CCNc2nc(NCc3cccc(-c4cc(C(F)(F)F)ccc4Cl)c3)nc(N3CCNCC3)n2)cc1	90%	8%	33%
